Source: ChEMBL document CHEMBL1961873, “Compounds: GSK PKIS; Assays: Nanosyn kinase panel” (2012)

Experiments:
[1] = molecular target: Fibroblast growth factor receptor 4 (Homo sapiens) (UniProt P22455); conditions: at 1 µM;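 further: reported figure is the averaged percent inhibition of FGFR4, from the GSK PKIS kinase screening panel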
[2] = molecular target: Tyrosine-protein kinase Fgr (Homo sapiens) (UniProt P09769); conditions: at 0.1 µM
[3] = molecular target: Tyrosine-protein kinase Fgr (Homo sapiens) (UniProt P09769); conditions: at 1 µM
[4] = molecular target: Vascular endothelial growth factor receptor 1 (Homo sapiens) (UniProt P17948); conditions: at 0.1 µM
Sequence of Vascular endothelial growth factor receptor 1 (Homo sapiens) (P17948 whole entry): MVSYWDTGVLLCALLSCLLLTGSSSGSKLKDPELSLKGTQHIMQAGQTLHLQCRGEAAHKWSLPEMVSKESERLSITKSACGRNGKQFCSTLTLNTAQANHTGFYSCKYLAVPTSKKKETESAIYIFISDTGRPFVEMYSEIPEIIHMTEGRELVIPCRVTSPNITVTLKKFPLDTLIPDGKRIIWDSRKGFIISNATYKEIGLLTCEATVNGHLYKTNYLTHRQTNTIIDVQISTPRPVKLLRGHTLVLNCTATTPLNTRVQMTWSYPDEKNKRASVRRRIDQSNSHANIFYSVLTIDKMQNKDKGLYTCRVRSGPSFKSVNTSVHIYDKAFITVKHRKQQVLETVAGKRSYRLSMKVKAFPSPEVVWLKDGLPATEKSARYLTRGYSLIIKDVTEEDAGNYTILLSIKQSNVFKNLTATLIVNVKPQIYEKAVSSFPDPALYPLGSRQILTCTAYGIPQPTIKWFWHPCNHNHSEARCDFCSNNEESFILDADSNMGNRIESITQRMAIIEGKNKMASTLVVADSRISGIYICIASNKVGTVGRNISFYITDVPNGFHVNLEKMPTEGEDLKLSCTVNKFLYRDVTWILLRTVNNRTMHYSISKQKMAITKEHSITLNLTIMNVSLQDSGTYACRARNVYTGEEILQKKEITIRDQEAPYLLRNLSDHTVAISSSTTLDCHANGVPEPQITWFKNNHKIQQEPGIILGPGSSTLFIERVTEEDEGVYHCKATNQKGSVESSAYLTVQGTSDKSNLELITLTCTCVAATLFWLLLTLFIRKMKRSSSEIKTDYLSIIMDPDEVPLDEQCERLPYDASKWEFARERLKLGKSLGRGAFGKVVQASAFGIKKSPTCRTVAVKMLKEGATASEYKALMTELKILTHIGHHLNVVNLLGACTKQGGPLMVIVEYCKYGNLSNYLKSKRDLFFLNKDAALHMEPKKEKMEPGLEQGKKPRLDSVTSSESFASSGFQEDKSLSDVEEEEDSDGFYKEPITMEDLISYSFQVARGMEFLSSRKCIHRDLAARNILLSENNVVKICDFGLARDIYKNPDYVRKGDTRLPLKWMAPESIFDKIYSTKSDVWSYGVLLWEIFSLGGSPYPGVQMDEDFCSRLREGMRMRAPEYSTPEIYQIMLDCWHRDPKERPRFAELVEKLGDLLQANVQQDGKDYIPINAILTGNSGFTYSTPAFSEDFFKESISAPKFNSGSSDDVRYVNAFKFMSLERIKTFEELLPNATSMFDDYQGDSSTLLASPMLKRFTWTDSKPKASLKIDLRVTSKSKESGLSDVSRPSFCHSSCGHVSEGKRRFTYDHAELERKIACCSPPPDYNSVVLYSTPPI

[5] = molecular target: Vascular endothelial growth factor receptor 1 (Homo sapiens) (UniProt P17948); conditions: at 1 µM
[6] = molecular target: Receptor-type tyrosine-protein kinase FLT3 (Homo sapiens) (UniProt P36888); conditions: at 0.1 µM
[7] = molecular target: Receptor-type tyrosine-protein kinase FLT3 (Homo sapiens) (UniProt P36888); conditions: at 1 µM
[8] = tested on: T1, Receptor-type tyrosine-protein kinase FLT3 (Homo sapiens), P36888 [D835Y]; conditions: at 0.1 µM
T1 sequence (whole entry): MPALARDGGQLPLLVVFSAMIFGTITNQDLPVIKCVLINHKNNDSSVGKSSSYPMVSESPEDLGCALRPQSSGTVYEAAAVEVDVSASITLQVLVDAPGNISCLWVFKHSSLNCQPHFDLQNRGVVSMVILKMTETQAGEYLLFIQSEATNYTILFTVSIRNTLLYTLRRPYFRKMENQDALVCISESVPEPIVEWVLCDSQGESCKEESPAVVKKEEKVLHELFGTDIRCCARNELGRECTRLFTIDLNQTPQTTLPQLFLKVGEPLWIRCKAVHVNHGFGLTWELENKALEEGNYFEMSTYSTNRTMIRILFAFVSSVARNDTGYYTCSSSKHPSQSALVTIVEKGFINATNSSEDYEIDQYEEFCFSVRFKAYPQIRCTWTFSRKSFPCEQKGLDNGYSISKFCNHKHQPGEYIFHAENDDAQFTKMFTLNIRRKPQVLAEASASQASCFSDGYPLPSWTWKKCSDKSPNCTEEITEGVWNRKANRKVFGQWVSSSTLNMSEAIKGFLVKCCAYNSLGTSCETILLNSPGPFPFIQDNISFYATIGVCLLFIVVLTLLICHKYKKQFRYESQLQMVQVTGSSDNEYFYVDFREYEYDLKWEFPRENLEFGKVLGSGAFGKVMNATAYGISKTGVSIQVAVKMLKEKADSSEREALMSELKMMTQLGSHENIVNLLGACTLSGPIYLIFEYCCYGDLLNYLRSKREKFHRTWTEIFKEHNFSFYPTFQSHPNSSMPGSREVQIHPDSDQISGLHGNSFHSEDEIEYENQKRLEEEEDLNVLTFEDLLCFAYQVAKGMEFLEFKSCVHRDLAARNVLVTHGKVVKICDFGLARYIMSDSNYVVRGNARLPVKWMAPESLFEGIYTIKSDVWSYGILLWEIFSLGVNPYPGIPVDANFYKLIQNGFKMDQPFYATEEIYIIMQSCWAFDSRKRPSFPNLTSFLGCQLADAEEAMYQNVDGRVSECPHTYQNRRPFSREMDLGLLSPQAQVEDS

[9] = molecular target: Non-receptor tyrosine-protein kinase TYK2 (Homo sapiens) (UniProt P29597); conditions: at 1 µM;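 further: values are mean percent inhibition of TYK2 kinase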
Sequence of Non-receptor tyrosine-protein kinase TYK2 (Homo sapiens) (P29597 whole entry): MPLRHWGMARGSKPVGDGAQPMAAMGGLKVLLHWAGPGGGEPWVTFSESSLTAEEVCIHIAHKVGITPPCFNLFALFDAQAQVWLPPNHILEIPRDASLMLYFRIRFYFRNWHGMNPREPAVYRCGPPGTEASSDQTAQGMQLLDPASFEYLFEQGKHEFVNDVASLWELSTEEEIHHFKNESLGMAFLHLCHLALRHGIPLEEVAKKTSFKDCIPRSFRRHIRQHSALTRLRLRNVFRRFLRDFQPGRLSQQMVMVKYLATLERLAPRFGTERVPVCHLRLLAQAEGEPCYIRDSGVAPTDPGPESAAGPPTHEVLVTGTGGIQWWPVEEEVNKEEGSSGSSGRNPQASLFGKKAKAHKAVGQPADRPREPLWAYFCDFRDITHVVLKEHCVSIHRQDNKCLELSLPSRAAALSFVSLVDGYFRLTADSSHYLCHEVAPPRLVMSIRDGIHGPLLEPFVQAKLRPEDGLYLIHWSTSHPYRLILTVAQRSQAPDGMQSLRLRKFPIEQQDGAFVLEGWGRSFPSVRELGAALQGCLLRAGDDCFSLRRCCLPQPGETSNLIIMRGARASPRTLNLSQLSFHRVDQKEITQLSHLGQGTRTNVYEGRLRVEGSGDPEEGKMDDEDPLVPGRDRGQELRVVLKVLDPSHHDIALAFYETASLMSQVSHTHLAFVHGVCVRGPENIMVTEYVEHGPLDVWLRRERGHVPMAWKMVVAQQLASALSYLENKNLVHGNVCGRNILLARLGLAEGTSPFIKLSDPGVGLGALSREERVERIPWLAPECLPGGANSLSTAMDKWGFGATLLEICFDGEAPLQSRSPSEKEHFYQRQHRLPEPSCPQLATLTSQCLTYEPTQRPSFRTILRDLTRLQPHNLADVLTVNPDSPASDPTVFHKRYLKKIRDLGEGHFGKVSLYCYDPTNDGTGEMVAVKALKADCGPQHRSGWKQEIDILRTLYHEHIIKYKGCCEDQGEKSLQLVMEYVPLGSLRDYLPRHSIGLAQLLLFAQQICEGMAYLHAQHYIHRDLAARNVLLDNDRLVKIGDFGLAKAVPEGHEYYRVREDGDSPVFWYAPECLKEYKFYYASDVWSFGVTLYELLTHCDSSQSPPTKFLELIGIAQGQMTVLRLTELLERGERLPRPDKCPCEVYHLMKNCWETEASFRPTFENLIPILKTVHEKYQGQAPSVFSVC

[10] = molecular target: T2, Tyrosine-protein kinase receptor TYRO3 (Homo sapiens) (UniProt Q06418); conditions: at 0.1 µM
T2 sequence (whole entry): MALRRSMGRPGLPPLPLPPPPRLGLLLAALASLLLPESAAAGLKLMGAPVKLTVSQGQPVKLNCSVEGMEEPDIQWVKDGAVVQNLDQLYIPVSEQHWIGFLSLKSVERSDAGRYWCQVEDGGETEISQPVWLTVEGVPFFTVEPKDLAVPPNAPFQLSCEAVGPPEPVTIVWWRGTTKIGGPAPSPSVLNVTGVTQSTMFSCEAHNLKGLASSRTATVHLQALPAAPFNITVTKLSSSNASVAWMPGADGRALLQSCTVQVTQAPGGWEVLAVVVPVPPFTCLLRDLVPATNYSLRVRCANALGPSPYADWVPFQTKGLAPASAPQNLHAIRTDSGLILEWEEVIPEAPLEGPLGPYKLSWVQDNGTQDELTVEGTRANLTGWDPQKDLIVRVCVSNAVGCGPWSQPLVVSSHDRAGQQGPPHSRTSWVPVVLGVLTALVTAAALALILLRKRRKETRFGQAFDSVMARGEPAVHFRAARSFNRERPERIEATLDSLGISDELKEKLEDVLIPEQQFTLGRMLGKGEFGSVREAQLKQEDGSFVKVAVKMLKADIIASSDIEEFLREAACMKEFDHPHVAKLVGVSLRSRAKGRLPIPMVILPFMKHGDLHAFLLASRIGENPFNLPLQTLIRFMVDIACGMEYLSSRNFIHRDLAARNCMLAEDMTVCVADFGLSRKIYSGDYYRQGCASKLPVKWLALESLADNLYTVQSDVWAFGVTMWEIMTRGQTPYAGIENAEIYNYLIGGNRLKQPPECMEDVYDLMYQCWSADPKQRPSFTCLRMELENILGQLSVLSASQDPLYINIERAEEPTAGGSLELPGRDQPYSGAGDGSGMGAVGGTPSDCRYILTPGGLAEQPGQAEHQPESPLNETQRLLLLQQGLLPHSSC

[11] = molecular target: T2, Tyrosine-protein kinase receptor TYRO3 (Homo sapiens); conditions: at 1 µM
[12] = molecular target: Tyrosine-protein kinase Yes (Homo sapiens) (UniProt P07947); conditions: at 0.1 µM
Sequence of Tyrosine-protein kinase Yes (Homo sapiens) (P07947 2-543 limits assumed): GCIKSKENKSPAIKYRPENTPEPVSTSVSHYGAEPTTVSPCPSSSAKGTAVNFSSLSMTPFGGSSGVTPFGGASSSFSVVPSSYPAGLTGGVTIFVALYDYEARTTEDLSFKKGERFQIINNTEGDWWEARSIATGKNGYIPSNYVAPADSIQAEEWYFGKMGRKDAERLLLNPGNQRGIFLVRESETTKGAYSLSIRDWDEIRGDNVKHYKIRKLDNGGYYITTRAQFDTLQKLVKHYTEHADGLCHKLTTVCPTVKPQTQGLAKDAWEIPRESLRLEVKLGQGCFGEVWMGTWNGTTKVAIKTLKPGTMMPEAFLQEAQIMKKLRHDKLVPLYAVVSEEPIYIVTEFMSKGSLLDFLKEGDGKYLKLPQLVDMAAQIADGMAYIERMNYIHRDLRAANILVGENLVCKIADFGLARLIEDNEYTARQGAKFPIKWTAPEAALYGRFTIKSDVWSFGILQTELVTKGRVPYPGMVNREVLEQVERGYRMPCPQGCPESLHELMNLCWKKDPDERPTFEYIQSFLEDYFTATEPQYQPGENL

[13] = molecular target: Tyrosine-protein kinase Yes (Homo sapiens) (UniProt P07947); conditions: at 1 µM
[14] = molecular target: T3, Tyrosine-protein kinase ZAP-70 (Homo sapiens) (UniProt P43403); conditions: at 0.1 µM
T3 sequence (whole entry): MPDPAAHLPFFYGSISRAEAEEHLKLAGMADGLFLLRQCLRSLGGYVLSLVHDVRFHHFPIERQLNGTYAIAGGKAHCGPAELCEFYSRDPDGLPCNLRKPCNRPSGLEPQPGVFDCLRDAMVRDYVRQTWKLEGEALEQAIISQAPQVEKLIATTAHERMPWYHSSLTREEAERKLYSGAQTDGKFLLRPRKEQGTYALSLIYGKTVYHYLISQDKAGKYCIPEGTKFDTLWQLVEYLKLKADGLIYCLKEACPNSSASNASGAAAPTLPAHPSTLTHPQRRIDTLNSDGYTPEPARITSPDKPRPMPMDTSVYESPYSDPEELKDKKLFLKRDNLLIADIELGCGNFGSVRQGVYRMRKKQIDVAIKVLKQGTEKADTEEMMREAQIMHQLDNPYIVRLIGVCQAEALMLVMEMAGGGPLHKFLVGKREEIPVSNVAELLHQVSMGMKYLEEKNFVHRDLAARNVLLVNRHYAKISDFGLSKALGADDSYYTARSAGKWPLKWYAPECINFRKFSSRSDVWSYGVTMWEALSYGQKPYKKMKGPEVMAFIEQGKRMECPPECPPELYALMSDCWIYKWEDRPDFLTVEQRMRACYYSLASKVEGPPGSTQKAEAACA

[15] = molecular target: T3, Tyrosine-protein kinase ZAP-70 (Homo sapiens); conditions: at 1 µM
[16] = molecular target: Serine/threonine-protein kinase B-raf (Homo sapiens) (UniProt P15056); conditions: at 0.1 µM
[17] = molecular target: Serine/threonine-protein kinase B-raf (Homo sapiens) (UniProt P15056); conditions: at 1 µM
[18] = tested on: Serine/threonine-protein kinase B-raf (Homo sapiens), P15056 [V600E]; conditions: at 0.1 µM
[19] = tested on: Serine/threonine-protein kinase B-raf (Homo sapiens), P15056 [V600E]; conditions: at 1 µM
[20] = molecular target: RAF proto-oncogene serine/threonine-protein kinase (Homo sapiens) (UniProt P04049); conditions: at 0.1 µM;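 further: values are mean CRAF kinase inhibition from profiling of the GSK Published Kinase Inhibitor Set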
Sequence of RAF proto-oncogene serine/threonine-protein kinase (Homo sapiens) (P04049 whole entry): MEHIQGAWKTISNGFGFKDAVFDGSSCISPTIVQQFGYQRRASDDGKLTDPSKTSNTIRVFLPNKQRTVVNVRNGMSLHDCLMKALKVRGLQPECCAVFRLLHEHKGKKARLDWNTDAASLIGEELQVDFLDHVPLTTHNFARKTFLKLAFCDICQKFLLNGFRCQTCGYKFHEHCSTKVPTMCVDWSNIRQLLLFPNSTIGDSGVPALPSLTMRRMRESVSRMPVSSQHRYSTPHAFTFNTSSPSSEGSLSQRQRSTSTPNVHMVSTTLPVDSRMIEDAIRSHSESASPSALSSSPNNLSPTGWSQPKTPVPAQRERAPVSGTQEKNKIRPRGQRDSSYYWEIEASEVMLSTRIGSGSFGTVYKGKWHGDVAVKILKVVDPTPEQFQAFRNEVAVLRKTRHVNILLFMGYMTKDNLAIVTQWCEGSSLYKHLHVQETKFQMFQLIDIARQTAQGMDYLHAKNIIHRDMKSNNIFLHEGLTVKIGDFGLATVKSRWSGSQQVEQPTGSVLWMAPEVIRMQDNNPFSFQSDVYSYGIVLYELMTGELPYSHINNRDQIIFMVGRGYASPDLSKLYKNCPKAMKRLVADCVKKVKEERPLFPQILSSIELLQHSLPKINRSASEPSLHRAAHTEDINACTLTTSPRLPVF

Sequence of Tyrosine-protein kinase Fgr (Homo sapiens) (P09769 2-529 limits assumed): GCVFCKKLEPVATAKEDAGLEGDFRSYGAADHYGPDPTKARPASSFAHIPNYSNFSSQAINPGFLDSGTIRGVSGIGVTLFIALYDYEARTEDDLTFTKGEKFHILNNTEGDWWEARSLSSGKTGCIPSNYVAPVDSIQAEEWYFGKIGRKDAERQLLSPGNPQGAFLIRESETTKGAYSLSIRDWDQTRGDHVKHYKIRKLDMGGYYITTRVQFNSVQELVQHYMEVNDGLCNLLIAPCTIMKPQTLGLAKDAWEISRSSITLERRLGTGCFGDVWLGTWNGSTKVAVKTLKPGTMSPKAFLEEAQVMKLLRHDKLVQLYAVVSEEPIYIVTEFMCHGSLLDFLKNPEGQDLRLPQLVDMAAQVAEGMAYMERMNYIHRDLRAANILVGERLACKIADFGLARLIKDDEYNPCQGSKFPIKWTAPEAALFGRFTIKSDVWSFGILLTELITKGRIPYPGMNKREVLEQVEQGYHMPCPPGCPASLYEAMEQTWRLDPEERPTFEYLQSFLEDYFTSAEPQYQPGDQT
Sequence of Fibroblast growth factor receptor 4 (Homo sapiens) (P22455 22-802 limits assumed): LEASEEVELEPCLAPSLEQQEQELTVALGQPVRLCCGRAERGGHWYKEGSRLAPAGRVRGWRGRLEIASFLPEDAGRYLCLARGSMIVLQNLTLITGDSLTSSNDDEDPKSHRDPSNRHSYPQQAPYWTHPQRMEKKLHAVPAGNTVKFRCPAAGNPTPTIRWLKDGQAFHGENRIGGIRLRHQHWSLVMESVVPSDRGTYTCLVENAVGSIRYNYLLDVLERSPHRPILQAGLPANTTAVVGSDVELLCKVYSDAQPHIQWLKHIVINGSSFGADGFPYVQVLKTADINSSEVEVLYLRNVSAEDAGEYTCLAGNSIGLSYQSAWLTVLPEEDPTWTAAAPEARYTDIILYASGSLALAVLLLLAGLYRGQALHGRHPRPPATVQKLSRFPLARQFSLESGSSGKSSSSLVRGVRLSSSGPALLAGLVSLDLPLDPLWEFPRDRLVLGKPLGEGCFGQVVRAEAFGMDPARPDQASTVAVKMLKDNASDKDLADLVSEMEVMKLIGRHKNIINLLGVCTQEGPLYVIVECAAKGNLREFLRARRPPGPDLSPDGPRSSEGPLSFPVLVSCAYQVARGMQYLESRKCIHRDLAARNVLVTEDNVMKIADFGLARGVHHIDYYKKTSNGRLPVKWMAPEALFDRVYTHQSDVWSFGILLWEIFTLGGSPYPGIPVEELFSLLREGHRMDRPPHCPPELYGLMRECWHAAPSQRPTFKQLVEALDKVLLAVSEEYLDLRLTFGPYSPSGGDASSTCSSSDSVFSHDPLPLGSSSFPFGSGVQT

SMILES | inhibition [1] | inhibition [2] | inhibition [3] | inhibition [4] | inhibition [5] | inhibition [6] | inhibition [7] | inhibition [8] | inhibition [9] | inhibition [10] | inhibition [11] | inhibition [12] | inhibition [13] | inhibition [14] | inhibition [15] | inhibition [16] | inhibition [17] | inhibition [18] | inhibition [19] | inhibition [20]
NS(=O)(=O)c1cccc(-c2ccc3c(NC(=O)C4CC4)n[nH]c3c2)c1 | -0.5% | -1.55% | -0.19% | -1.03% | -0.85% | 0.61% | -0.59% | -3.17% | 1.94% | -0.52% | 15.4% | -2.48% | 6.25% | -1.92% | -0.84% | -1.67% | -2.14% | -2.01% | -2.08% | -7.61%
COC(=O)Nc1nc2cc(Oc3cccc(NC(=O)Nc4cc(C(F)(F)F)ccc4F)c3)ccc2[nH]1 | 0.74% | 1.17% | 3.3% | 2.97% | 25.7% | -3.12% | 3.93% | 1.62% | 1.94% | -1.36% | -0.81% | 0.2% | 3.07% | 0.93% | 1.74% | -0.27% | 4.25% | 0.34% | 6.29% | -0.45%
Nc1nc(-c2ccc3c(c2)C(=Cc2cc(Br)c(O)c(Br)c2)C(=O)N3)cs1 | 3.96% | -0.02% | 5.44% | -0.63% | 0.2% | -3.03% | 0.66% | -2.57% | 2.43% | -0.46% | 2.67% | -4.7% | 6.08% | 0.01% | -1.62% | 4.51% | 13.7% | 3.07% | 14.7% | 2.35%
COc1ccc(COc2ccc(Cc3cnc(N)nc3N)cc2OC)cc1 | 3.16% | -0.01% | 4.25% | 1.03% | 2.11% | -1.11% | 1.13% | -4.6% | 0.26% | 0.79% | 0.77% | -0.39% | -3.3% | 3.08% | 4.05% | -1.31% | -0.42% | -1.07% | 0.7% | 1.84%
COc1ccc(-c2ccncc2)cc1C(N)=O | 1.48% | 3.69% | 4.6% | 2.23% | 2.25% | 5.04% | 2.52% | 4.29% | -3.25% | 1.12% | 0.74% | -1.44% | 3.66% | -0.9% | 1.01% | 6.32% | 8.48% | 5.07% | 5.66% | 1.23%
Cc1ccc(NC(=O)c2ccnc(N3CCCC3)c2)cc1-c1ccc(C(=O)NCC2CC2)cc1 | -0.86% | 1.54% | 6.32% | -0.77% | 0.49% | 1.08% | 7.31% | -8.49% | -2.58% | 2.24% | 1.97% | 2.17% | 3.08% | -2.27% | 0.03% | 8.24% | 14.7% | 7.57% | 15% | 4.02%
CC1=C(C(=O)Nc2ccc3[nH]ncc3c2)C(c2ccc(Cl)c(Cl)c2)CC(=O)N1 (configuration not stated) | 8.43% | 1.97% | 6.08% | 0.2% | 2.26% | 1.43% | 1.54% | -2.38% | 3.29% | 1.69% | 1.34% | 4.16% | 20% | 0.71% | 2.3% | 5.79% | 31.6% | 6.48% | 31.4% | 4.61%
Nc1ncnc2occ(-c3ccc(NC(=O)Nc4cc(C(F)(F)F)cc(C(F)(F)F)c4)cc3)c12 | 9.49% | 1.01% | 15.9% | 23.4% | 73.9% | 19% | 78.3% | 12.8% | -5.22% | 2.97% | 29.6% | 1.45% | 11.7% | 2.13% | – | 3.58% | 7.33% | 2.27% | 7.76% | 4.46%
Cc1cc(O)cc(C)c1/C=C/c1cncc(-c2nn[nH]n2)c1 | 0.95% | 9.4% | 51.5% | 3.27% | 5.69% | 2.5% | 4.37% | -2.23% | -2.7% | 3.72% | 11.2% | 5.57% | 41.3% | -1.14% | – | 7.69% | 10.1% | 7.48% | 8.79% | 4.51%
NC(=O)c1cccc(Nc2nccc(Nc3cccc4[nH]ncc34)n2)c1 | 6.94% | 53.6% | 76.7% | 2.24% | 29.2% | 6.63% | 48% | 10.4% | 39.1% | 9.98% | 54.4% | 32% | 82.5% | -2.28% | 4.64% | -3.03% | 4.38% | -3.72% | 3.75% | -3.86%
Cn1cc(C=C2C(=O)Nc3cccnc32)c2ccccc21 | 14.1% | 7.5% | 44% | 1.42% | 13.1% | 20.3% | 66.2% | 32.7% | 0.73% | 2.36% | 13.2% | 5.4% | 45.1% | 1.96% | 11.5% | 3.28% | 6.52% | 2.79% | 5.11% | -3.3%
CC(C)=Cc1cccc2c1/C(=N/Nc1ccc(S(N)(=O)=O)cc1)C(=O)N2 | 1.59% | 5.76% | 25.3% | 1.39% | 13.9% | 6.79% | 48.9% | 15.6% | 20.7% | 2.83% | 9.24% | 2.28% | 18% | 4.6% | 4.98% | 0.07% | 2.13% | 0.1% | 2.83% | 3.26%
CCN1CCC(CC(=O)Nc2n[nH]c3nc(-c4cccs4)c(Br)cc23)CC1 | 1.97% | -0.94% | 0.5% | 0.44% | 3.83% | -0.9% | 9.19% | 3.26% | 2.37% | -1.49% | 0.12% | -2.01% | 2.56% | -3.15% | -1.71% | -3.34% | -4.88% | -3.29% | -4.51% | 3.42%
COc1cc(C)c(NC(=O)CN(C)C)cc1Nc1nc(Nc2cccc(F)c2C(N)=O)c2cc[nH]c2n1 | 1.48% | 0.83% | 2.7% | 2.27% | 0.42% | 1.69% | 4.08% | -5.02% | -1.61% | 2.82% | 7.81% | 2.05% | -2.14% | – | 3.93% | 2.75% | 6.44% | 3.06% | 6.56% | -0.92%
